According to PubChem BioAssay:
Calls of active or inactive are those of the source.

These molecules were tested against Luciferin 4-monooxygenase (Photinus pyralis) (UniProt P08659) (assay: firefly luciferase enzyme inhibitors, primary screen, biochemical, luminescence, purified enzyme, 2006 set (AID 1141;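 also: cell-free assay with purified firefly luciferase at 100 ng per well in PBS; test concentration not given here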)). Conditions: SteadyGlo luminescence, 30 min, higher = more signal, called active from +8 up or from −8 down.
Chain of Luciferin 4-monooxygenase (Photinus pyralis) (P08659 whole entry, looked up): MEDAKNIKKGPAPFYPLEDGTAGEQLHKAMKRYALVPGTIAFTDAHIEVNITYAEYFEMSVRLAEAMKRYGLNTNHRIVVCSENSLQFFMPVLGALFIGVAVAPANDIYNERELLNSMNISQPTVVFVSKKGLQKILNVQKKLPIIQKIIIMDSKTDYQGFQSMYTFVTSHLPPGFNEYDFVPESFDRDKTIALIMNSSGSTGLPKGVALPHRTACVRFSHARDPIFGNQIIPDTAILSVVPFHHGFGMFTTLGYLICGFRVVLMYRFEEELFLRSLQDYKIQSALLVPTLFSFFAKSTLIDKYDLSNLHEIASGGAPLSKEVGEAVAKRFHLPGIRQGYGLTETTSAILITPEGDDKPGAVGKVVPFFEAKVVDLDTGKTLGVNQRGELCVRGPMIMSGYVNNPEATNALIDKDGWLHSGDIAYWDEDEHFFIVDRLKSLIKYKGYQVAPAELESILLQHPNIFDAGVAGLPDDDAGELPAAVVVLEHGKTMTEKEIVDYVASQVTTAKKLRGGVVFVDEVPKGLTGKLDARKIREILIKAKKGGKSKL

Row | SMILES | z-score
1 | COC(=O)[C@@]1(Cc2ccc(OC)cc2)[C@H]2c3cc(C(=O)N4CCCC4)n(Cc4nc5ccccc5[nH]4)c3C[C@H]2CN1C(=O)c1ccccc1 | 1.53 (inactive)
2 | COc1ccc(NC(=O)O[C@H]2[C@H](OC(=O)c3cc4ccccc4[nH]3)[C@@H](OC(=O)c3cc4ccccc4[nH]3)[C@@H](OC)O[C@@H]2CO)cc1 | -2.09 (inactive)
3 | C=C(CCCC)C(=O)CC[C@@H](OC(C)=O)c1ccc(CO)o1 | -1.3 (inactive)
4 | O=C1[C@H]2C=C(I)[C@H](C[C@@H]2OCCCCO)[C@@]12CO2 | 0.291 (inactive)
5 | COCCCNC(=O)[C@@]1(Cc2ccccc2)N=C(c2ccc(OCCCO)cc2)O[C@H]1c1ccccc1CN=[N+]=[N-] | -0.781 (inactive)
6 | CN(C)CCCCCCNC(=O)[C@@H]1C[C@@H]2C(=O)N3CCC[C@H]3C(=O)N2[C@@H]1c1ccc(O)cc1 | -0.934 (inactive)
7 | COc1ccc([C@H]2C[C@H]3C(Br)=C[C@@]2(CO)C(=O)[C@]32CO2)cc1 | 0.601 (inactive)
8 | C=CCNC(=O)[C@@H]1[C@H]2C(=O)O[C@H](c3ccccc3)[C@H](c3ccccc3)N2[C@H](c2ccc(OCCO)cc2)[C@@]12C(=O)N(C(=O)OCCOC)c1ccc(C#CCNC(N)=O)cc12 | -0.94 (inactive)
9 | CS(=O)(=O)CCOC(=O)C1=CC(CCCO)=CC(c2ccc(CN3CCCC3)cc2)N(Cc2cccc(OC(F)(F)F)c2)C=C1C(=O)OCCS(C)(=O)=O (stereo unspecified) | -2.68 (inactive)
10 | COCCOC(=O)N1C(=O)[C@@]2(c3cc(C#CC4(O)CCCCCC4)ccc31)[C@H](C(=O)Nc1nc3ccccc3s1)[C@H]1C(=O)O[C@H](c3ccccc3)[C@H](c3ccccc3)N1[C@@H]2c1ccc(OCCO)cc1 | -3.29 (inactive)
11 | [N-]=[N+]=Nc1ccccc1C[C@]1(C(=O)NCC(O)CO)N=C(c2ccc(OCCCO)cc2)O[C@H]1c1ccccc1 (stereo partly specified) | -1.78 (inactive)
12 | [N-]=[N+]=NCc1ccccc1C[C@@]1(C(=O)NCC(O)CO)N=C(c2ccc(OCCCO)cc2)O[C@@H]1c1ccccc1 (stereo partly specified) | -1.69 (inactive)
13 | C=CCN1C(=O)[C@]2(O[C@H](CCO)[C@@H]([Si](C)(C)c3ccc(OC)cc3)[C@@H]2C)c2cc(N(C=O)c3ccccc3)ccc21 | -0.914 (inactive)
14 | Cc1ccc(S(=O)(=O)N2C[C@@H](C(=O)O)[C@H](Sc3ccccc3)C[C@H]2c2ccccc2)cc1 | 1.88 (inactive)
15 | COC(=O)[C@]1(Cc2ccccc2)N=C(c2ccc(OCCCO)cc2)O[C@@H]1c1ccccc1N=[N+]=[N-] | -4.8 (inactive)
16 | C=CC[C@]1(C(N)=O)N=C(c2ccc(OCCCO)cc2)O[C@H]1c1ccccc1 | 0.004 (inactive)
17 | [N-]=[N+]=Nc1ccccc1[C@H]1OC(c2ccc(OCCCO)cc2)=N[C@@]1(Cc1ccccc1)C(=O)N1CCOCC1 | -5.58 (inactive)
18 | O=C1NC(=O)C2C1C=CC(C(O)c1ccc(-c3ccccc3)s1)N2Nc1ccc(Cl)cc1Cl (stereo unspecified) | -0.289 (inactive)

Row | SMILES | z-score
19 | NCCCCCNC(=O)[C@H]1C[C@H]2C(=O)N3CCC[C@H]3C(=O)N2[C@H]1c1ccc(O)cc1 | -0.462 (inactive)
20 | CC(=O)n1cc(C(O)C2C=CC3C(=O)NC(=O)C3N2Nc2ccccn2)c2ccccc21 (stereo unspecified) | -1.35 (inactive)
21 | CO[C@H]1O[C@H](CO)[C@@H](OC(=O)Nc2cccc(F)c2)[C@H](OC(=O)Nc2ccccc2)[C@H]1OC(=O)Nc1ccccc1 | 0.124 (inactive)
22 | CO[C@H]1O[C@H](CO)[C@@H](OC(=O)Nc2ccccc2-c2ccccc2)[C@H](OC(=O)Nc2ccccc2-c2ccccc2)[C@@H]1OC(=O)Nc1ccccc1-c1ccccc1 | -0.858 (inactive)
23 | O=C(NCc1ccccc1)[C@@H]1c2ccccc2C(=O)N(C2Cc3ccccc3C2)[C@H]1c1ccc(CO)cc1 | 0.111 (inactive)
24 | O=C1C2C=CC(C(O)c3ccc(-c4ccccc4)s3)N(Nc3ccccc3)C2C(=O)N1c1ccccc1 (stereo unspecified) | 0.192 (inactive)
25 | Cc1c(NC(=O)/C(C#N)=C/c2cccc([N+](=O)[O-])c2)c(=O)n(-c2ccccc2)n1C | -1.09 (inactive)
26 | O=C1C2C=CC(C(O)c3c(F)cccc3Cl)N(Nc3ccccc3F)C2C(=O)N1c1ccccc1 (stereo unspecified) | -0.059 (inactive)
27 | NCCCCCCNC(=O)[C@H]1C[C@H]2C(=O)N[C@@H](Cc3ccccc3)C(=O)N2[C@H]1c1cccc(OCCO)c1 | 0.0326 (inactive)
28 | CN(C)CCCC[C@@H]1NC(=O)[C@H]2C[C@@H](C(=O)NCCCCCN)[C@@H](c3cccc(OCCO)c3)N2C1=O | -0.69 (inactive)
29 | O=C(NCCN1CCOCC1)[C@@H]1c2ccccc2C(=O)N(Cc2cc(C(F)(F)F)cc(C(F)(F)F)c2)[C@H]1c1ccc(CO)cc1 | -0.372 (inactive)
30 | COc1ccc([Si](C)(C)[C@@H]2[C@@H](CC(=O)N3Cc4ccccc4C[C@H]3CO)O[C@]3(C(=O)N(Cc4cccc(N5CCC5=O)c4)c4ccccc43)[C@H]2C)cc1 | -0.106 (inactive)
31 | CN1C(=O)C2C=CC(C(O)c3c(F)cccc3Cl)N(NC(=O)OC(C)(C)C)C2C1=O (stereo unspecified) | 0.682 (inactive)
32 | O=C1OCCC/C=C\[C@H]2OC34C=CCN(c5ccc6ccccc6c5)C(=O)[C@H]3N(CCCCCO)C(=O)[C@@H]4C12 (stereo partly specified) | 0.118 (inactive)
33 | COc1ccc([Si](C)(C)[C@H]2[C@H](CC(=O)N3CCC[C@H]3CO)O[C@@]3(C(=O)N(Cc4cccc(N5CCOC5=O)c4)c4ccccc43)[C@@H]2C)cc1 | 0.526 (inactive)
34 | COCC(=C=CC[C@H](O)c1cccc(OCCO)c1)CCO | 0.415 (inactive)
35 | C=CCC(OC(C)=O)[C@@H]1[C@@H](N(Cc2ccc(-c3cccc(C(F)(F)F)c3)o2)C(=O)c2cccc3ccccc23)c2cc(OCCCO)ccc2N1C(=O)Cc1ccc2ccccc2c1 (stereo partly specified) | 0.335 (inactive)
36 | COCCOC(=O)N1C(=O)[C@@]2(c3ccccc31)[C@H](C(=O)N1CCCCCCC1)[C@H]1C(=O)O[C@H](c3ccccc3)[C@H](c3ccccc3)N1[C@@H]2c1ccc(OCCO)cc1 | -0.255 (inactive)
